Inconclusive results are not listed. Calls of active or inactive are those of the source. Calls follow the shape of the dose curve; as a rule, active = well fitted cell-killing curve with a large enough effect; inconclusive = small, poorly fitted or top-dose-only effect, or effect the other way; inactive = flat fitted curve, though single readings scatter.
Legend:
Assay in all cases: Primary qHTS to identify gynecologic anti-cancer compounds using libraries of approved drugs and bioactive compounds (AID 1345084); also: nearly all actives have a fitted effect of over 55% in size
[1] = tested on: CAOV3; conditions: Gynecologic cancer cell panel viability, ATPlite luminescence, 48 h; series mostly up to 57.5 µM
Procedure, shortened: (§1)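 Luminescence from the ATPlite ATP-monitoring reagent indicates viable cell number; lower signal means cytotoxicity. Cells received compound 16 h after seeding and were exposed for 48 h across five concentrations.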

[2] = tested on: CASKI; conditions: Gynecologic cancer cell panel viability, ATPlite luminescence, 48 h; series mostly up to 57.5 µM
Procedure, shortened: as §1

[3] = tested on: Es-2; conditions: Gynecologic cancer cell panel viability, ATPlite luminescence, 48 h; series mostly up to 57.5 µM
Procedure, shortened: as §1

[4] = tested on: HeLa; conditions: Gynecologic cancer cell panel viability, ATPlite luminescence, 48 h; series mostly up to 57.5 µM
Procedure, shortened: as §1

[5] = tested on: Hek293T; conditions: Gynecologic cancer cell panel viability, ATPlite luminescence, 48 h, control line for the selectivity index; series mostly up to 57.5 µM
Procedure, shortened: as §1

[6] = tested on: JEG-3; conditions: Gynecologic cancer cell panel viability, ATPlite luminescence, 48 h; series mostly up to 57.5 µM
Procedure, shortened: as §1

[7] = tested on: OV90; conditions: Gynecologic cancer cell panel viability, ATPlite luminescence, 48 h; series mostly up to 57.5 µM
Procedure, shortened: as §1

[8] = tested on: PA-1; conditions: Gynecologic cancer cell panel viability, ATPlite luminescence, 48 h; series mostly up to 57.5 µM
Procedure, shortened: as §1

[9] = tested on: SKOV3; conditions: Gynecologic cancer cell panel viability, ATPlite luminescence, 48 h; series mostly up to 57.5 µM
Procedure, shortened: as §1

[10] = tested on: Tov-21-G; conditions: Gynecologic cancer cell panel viability, ATPlite luminescence, 48 h; series mostly up to 57.5 µM
Procedure, shortened: as §1

[11] = tested on: Tov112D; conditions: Gynecologic cancer cell panel viability, ATPlite luminescence, 48 h; series mostly up to 57.5 µM
Procedure, shortened: as §1
% is scaled to controls: 0 for no effect and ±100 for the full control effect.

CCOc1nc2cccc(C(=O)OCc3oc(=O)oc3C)c2n1Cc1ccc(-c2ccccc2-c2noc(O)n2)cc1
inactive: Potency [1] | Potency [2] | Potency [3] | Potency [4] | Potency [5] | Potency [6] | Potency [7] | Potency [8] | Potency [9] | Potency [10] | Potency [11]

CC[C@H]1OC(=O)[C@H](C)[C@@H](O[C@H]2C[C@@](C)(OC)[C@@H](O)[C@H](C)O2)[C@H](C)[C@@H](O[C@@H]2O[C@H](C)C[C@H](N(C)C)[C@H]2O)[C@@](C)(O)C[C@@H](C)[C@@H]2N[C@@H](COCCOC)OC([C@H]2C)[C@]1(C)O
inactive: Potency [1] | Potency [2] | Potency [3] | Potency [4] | Potency [5] | Potency [6] | Potency [7] | Potency [8] | Potency [9] | Potency [10] | Potency [11]

C=C[C@H]1[C@H](O[C@@H]2O[C@H](CO)[C@@H](O)[C@H](O)[C@H]2O)OC=C2C(=O)OCC[C@]21O
inactive: Potency [1] | Potency [2] | Potency [3] | Potency [4] | Potency [5] | Potency [6] | Potency [7] | Potency [8] | Potency [9] | Potency [10] | Potency [11]

COc1ccc2c3c1O[C@H]1C[C@@H](O)C=C[C@@]31CCN(C)C2
inactive: Potency [1] | Potency [2] | Potency [3] | Potency [4] | Potency [5] | Potency [6] | Potency [7] | Potency [8] | Potency [9] | Potency [10] | Potency [11]

O=C(NN1CCCCC1)c1nn(-c2ccc(Cl)cc2Cl)c(-c2ccc(C#Cc3ccc(C(F)(F)F)cc3)s2)c1CNS(=O)(=O)N1CCCC1
inactive: Potency [1] | Potency [2] | Potency [3] | Potency [4] | Potency [5] | Potency [6] | Potency [7] | Potency [8] | Potency [9] | Potency [10] | Potency [11]

COc1cccc2c1CCC[C@H]2CN(C)CCc1ccc2ccoc2c1
inactive: Potency [1] | Potency [2] | Potency [3] | Potency [4] | Potency [5] | Potency [6] | Potency [7] | Potency [8] | Potency [9] | Potency [10] | Potency [11]

C[C@@H]1O[C@@H](O[C@H]2[C@H](O)[C@@H](O)[C@H](OC[C@H]3O[C@@H](OC(=O)[C@]45CCC(C)(C)C[C@H]4C4=CCC6[C@@]7(C)C[C@H](O)[C@H](O[C@@H]8O[C@H](CO)[C@@H](O)[C@H](O)[C@H]8O)[C@@](C)(C(=O)O)C7CC[C@@]6(C)[C@]4(C)CC5)[C@H](O[C@@H]4O[C@H](CO)[C@@H](O)[C@H](O)[C@H]4O)[C@@H](O)[C@@H]3O)O[C@@H]2CO)[C@H](O)[C@H](O)[C@H]1O (stereo partly drawn)
inactive: activity change, negative = cytotoxicity [1] 11.2% [at 6.55 µM] | activity change, negative = cytotoxicity [2] 9.67% [at 6.55 µM] | activity change, negative = cytotoxicity [3] 9.17% [at 6.55 µM] | activity change, negative = cytotoxicity [4] 0.162% [at 6.55 µM] | activity change, negative = cytotoxicity [5] 3.11% [at 6.55 µM] | activity change, negative = cytotoxicity [6] -3.92% [at 6.55 µM] | activity change, negative = cytotoxicity [7] 0.564% [at 6.55 µM] | activity change, negative = cytotoxicity [8] 15.2% [at 6.55 µM] | activity change, negative = cytotoxicity [9] 8.21% [at 6.55 µM] | activity change, negative = cytotoxicity [10] 6.93% [at 6.55 µM] | activity change, negative = cytotoxicity [11] 5.3% [at 6.55 µM]

CC1CCC2(O1)C(C)(C)CC(O[C@@H]1O[C@H](CO[C@@H]3OC[C@](O)(CO)[C@H]3O)[C@@H](O)[C@H](O)[C@H]1O)CC2(C)O (stereo partly drawn)
inactive: Potency [1] | Potency [2] | Potency [3] | Potency [4] | Potency [5] | Potency [6] | Potency [7] | Potency [8] | Potency [9] | Potency [10] | Potency [11]

O=C(/C=C/c1ccc(O)cc1)OCC1=CC2OC(=O)C3=CO[C@@H](O[C@@H]4O[C@H](CO)[C@@H](O)[C@H](O)[C@H]4O)[C@H]1[C@@H]32 (stereo partly drawn)
inactive: Potency [1] | Potency [2] | Potency [3] | Potency [4] | Potency [5] | Potency [6] | Potency [7] | Potency [8] | Potency [9] | Potency [10] | Potency [11]

C[C@]1(OC(=O)/C=C/c2ccccc2)C[C@H](O)[C@]2(O)C=CO[C@@H](O[C@@H]3O[C@H](CO)[C@@H](O)[C@H](O)[C@H]3O)C12 (stereo partly drawn)
inactive: Potency [1] | Potency [2] | Potency [3] | Potency [4] | Potency [5] | Potency [6] | Potency [7] | Potency [8] | Potency [9] | Potency [10] | Potency [11]

COc1cc(C2Oc3c(O)cc(CCCO)cc3C2CO)ccc1O[C@H]1O[C@H](C)[C@@H](O)[C@H](O)[C@@H]1O (stereo partly drawn)
inactive: Potency [1] | Potency [2] | Potency [3] | Potency [4] | Potency [5] | Potency [6] | Potency [7] | Potency [8] | Potency [9] | Potency [10] | Potency [11]

C=CC(C)(O)CC/C=C(/C)C(=O)OC1C(OC2OCC(OC3OC(CO)C(O)C(O)C3O)C(OC3OCC(O)C(OC4OC(C)C(O)C(O)C4O)C3O)C2O)COC(OC(=O)C23CCC(C)(C)CC2C2=CCC4C5(C)CCC(OC6OC(CO)C(OC7OC(CO)C(O)C(OC8OCC(O)C(O)C8O)C7O)C(O)C6O)C(C)(C)C5CCC4(C)C2(C)CC3O)C1O (stereo not drawn)
inactive: activity change, negative = cytotoxicity [1] 6.96% [at 6.55 µM] | activity change, negative = cytotoxicity [2] 8.91% [at 6.55 µM] | activity change, negative = cytotoxicity [3] -0.338% [at 6.55 µM] | activity change, negative = cytotoxicity [4] 1.37% [at 6.55 µM] | activity change, negative = cytotoxicity [5] -23.4% [at 6.55 µM] | activity change, negative = cytotoxicity [6] -0.642% [at 6.55 µM] | activity change, negative = cytotoxicity [7] -1.5% [at 6.55 µM] | activity change, negative = cytotoxicity [8] 6.35% [at 6.55 µM] | activity change, negative = cytotoxicity [9] 24.3% [at 6.55 µM] | activity change, negative = cytotoxicity [10] 1.46% [at 6.55 µM] | activity change, negative = cytotoxicity [11] 0.487% [at 6.55 µM]

COc1ccc(/C=C/C(=O)O[C@H]2[C@@H]3C=CO[C@@H](O[C@@H]4O[C@H](CO)[C@@H](O)[C@H](O)[C@H]4O)[C@@H]3[C@@]3(CO)O[C@@H]23)cc1O
inactive: Potency [1] | Potency [2] | Potency [3] | Potency [4] | Potency [5] | Potency [6] | Potency [7] | Potency [8] | Potency [9] | Potency [10] | Potency [11]

From PubChem BioAssay (NCATS)
